Screens from PubChem.
Only some compounds are listed: those with a hit (about 19% of all), similar ones and a draw of the others.
DT40 TDP1 CPT = DT40-hTDP1 cell growth loss with CPT; chicken DT40 Tdp1-/-;hTDP1 cells + 20 nM CPT, ATP luminescence, 48 h; Potency, µM (highest dose often 46.2 µM), for inactives: at the top dose activity change, negative = growth inhibition, most hits filed as inhibitors; 420,000 compounds, 12% hits; also: potency is read from the fitted curve at half-maximal effect; nearly all actives have a fitted effect of over 55% in size
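Chicken DT40 Tdp1-/- cells stably complemented with human TDP1 were seeded at 400 cells/well in medium containing 20 nM camptothecin, exposed to pin-transferred compounds, and grown at 37 °C for at least 48 hr. Viability was read as ATP luminescence.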
IL-1B inflam inh = inflammasome signaling inhibition, IL-1 beta readout; 360,000 compounds, 4.7% hits; activity change, % at 57.5 µM; THP-1 LPS/ATP IL-1B secretion, AlphaLISA, 16 h; active compounds read low; in the data active = activity change below about -50%; inconclusive = mostly about -30% to -49%
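THP-1 cells pretreated 1 hr with compounds (up to 57.5 uM final), then stimulated with LPS (250 ng/mL final) plus ATP (1.25 mM final); secreted IL-1B measured by AlphaLISA after 16 hr, decreased signal indicating inhibition.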
HT1080NT lethal = kills 2HG-producing HT-1080-NT fibrosarcoma cells; HT-1080-NT fibrosarcoma viability, CellTiter-Glo ATP luminescence, 48 h; Potency, µM (titrated, usually from 46.1 µM), for inactives: at the top dose activity, negative = less viability, hits mostly cytotoxic; 360,000 compounds, 1.6% hits; AID 686970;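 also: NT is the 2HG producing partner of a matched IDH1 knockdown line; potency is read from the fitted curve at half-maximal effect; 0% = DMSO-treated cells and -100% = media-only wells without cells; nearly all actives have a fitted effect of over 55% in size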
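HT-1080-NT fibrosarcoma cells (2HG-overproducing), 750 cells/well in RPMI with 5% FBS, dosed after 2 h and incubated 48 h at 37C. CellTiter-Glo luminescence normalized to DMSO and no-cell wells; concentration-response curves fitted and classed.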
TDP1 cell noCPT = qHTS for Inhibitors of human tyrosyl-DNA phosphodiesterase 1 (TDP1): qHTS in cells in absence of CPT; AID 686978, 2013; 420,000 compounds, 15% hits; Potency, µM (top dose mostly 46.2 µM), for the others: top-dose activity change, negative = growth inhibition, actives largely listed as inhibitors; DT40 Tdp1-/- hTDP1 cells, no CPT, ATP luminescence, 48 h; also: potency is read from the fitted curve at half-maximal effect; nearly all actives have a fitted effect of over 55% in size
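Growth of hTDP1-complemented DT40 Tdp1-knockout cells is measured by ATP luminescence after at least 48 hr compound exposure at 37 °C, with DMSO substituting for the 20 nM CPT used in the parallel screen.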
HT1080 IDH1KD tx = toxicity to HT-1080 IDH1 knockdown cells (counter line); HT-1080 IDH1 knockdown viability, ATP luminescence, 48 h; Potency, µM (highest dose often 46.1 µM), without a hit: at the top dose activity, negative = toxicity, hits mostly cytotoxic; 360,000 compounds, 2% hits; AID 686971;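 also: potency is read from the fitted curve at half-maximal effect; 0% = DMSO wells and -100% = cell-free medium wells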
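Assay cells: HT-1080 with IDH1 knockdown, 750 per well, RPMI/5% FBS. Exposure: 48 h at 37 °C following 2 h pre-incubation. Read: CellTiter-Glo luminescence; fitted concentration-response, curve class assigned.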
* = called active by the depositor; [ ] = remark or other dose. Unless noted, calls follow the shape of the dose curve; as a rule, active = well fitted curve in the direction sought with a large enough effect; inconclusive = small, poorly fitted or top-dose-only effect, or another doubt; inactive = no such curve, though single readings can be large; an effect the other way counts as inactive or inconclusive. Unless noted, % is scaled to controls: 0 for no effect and ±100 for the full control effect.

`COc1ccc(-c2cn3c(n2)sc2cc(C(=O)N4CCCCC4)ccc23)cc1` gave DT40 TDP1 CPT inconclusive and TDP1 cell noCPT 21µM*.
Screening COc1ccc(CCNCc2c(OC)ccc3ccccc23)cc1OC returned DT40 TDP1 CPT 16µM*, IL-1B inflam inh inconclusive, HT1080NT lethal inconclusive, TDP1 cell noCPT inconclusive and HT1080 IDH1KD tx inconclusive.
For CCC1(CC)Cc2ccccc2C(N)=C1C#N the results were DT40 TDP1 CPT 21µM*, IL-1B inflam inh 23, HT1080NT lethal -12%, TDP1 cell noCPT 21µM* and HT1080 IDH1KD tx -12%.
For COc1ccc(OC)c(CNc2ncnc3c2nc2n3CCCC2)c1 the results were DT40 TDP1 CPT 13µM* and TDP1 cell noCPT inconclusive.
For CCCN1Cc2cccc(C(=O)NC(CC(=O)OCC)c3ccc(OC(C)C)cc3)c2C1=O (centres undefined) the results were DT40 TDP1 CPT inconclusive, IL-1B inflam inh 30, HT1080NT lethal -15%, TDP1 cell noCPT 21µM* and HT1080 IDH1KD tx -9%.
Screening COc1cccc(C(c2nnnn2Cc2ccco2)N2CCN(c3cccc(C)c3C)CC2)c1OC (centres undefined) returned DT40 TDP1 CPT inconclusive, IL-1B inflam inh -2, HT1080NT lethal -8%, TDP1 cell noCPT 26µM* and HT1080 IDH1KD tx -12%.
`CCN(C(=O)CCc1nc(-c2ccc(OC)cc2)no1)c1cc(OC)ccc1OC` gave DT40 TDP1 CPT inconclusive, IL-1B inflam inh -10, HT1080NT lethal -12%, TDP1 cell noCPT inconclusive and HT1080 IDH1KD tx -10%.
Screening Cc1ccc2oc(-c3cccc(NC(=O)c4ccc(N5CCC(C)CC5)c([N+](=O)[O-])c4)c3)nc2c1 returned DT40 TDP1 CPT 18µM* and TDP1 cell noCPT 7.3µM*.
`CCCN(CCC)CCCNC(=O)C1CCN(S(=O)(=O)c2cccc3nsnc23)CC1` gave DT40 TDP1 CPT 8%, IL-1B inflam inh 1, HT1080NT lethal 8%, TDP1 cell noCPT 6% and HT1080 IDH1KD tx 2%.
`CC1C(c2ccc3c(c2)OCO3)c2cc3c(cc2OC1N1CCOCC1)OCO3` (centres undefined) gave DT40 TDP1 CPT -4%, IL-1B inflam inh -8, HT1080NT lethal 0%, TDP1 cell noCPT inconclusive and HT1080 IDH1KD tx -13%.
Screening Cc1ccc([C@H]2C[C@@H](O)[C@H](n3cc(-c4ccc(F)cc4)nn3)CN2C(=O)c2cccs2)cc1 returned DT40 TDP1 CPT inconclusive, IL-1B inflam inh -19, HT1080NT lethal inconclusive, TDP1 cell noCPT 15µM* and HT1080 IDH1KD tx inconclusive.
CCNC(=O)CC1C(=O)N(CC)C(=S)N1NC(=O)c1ccc(Cl)cc1 (centres undefined) was read as DT40 TDP1 CPT 3%, IL-1B inflam inh -8, HT1080NT lethal 0%, TDP1 cell noCPT 2% and HT1080 IDH1KD tx -14%.
Screening CCOc1ccc(C2CC=C(C(C)=O)CN2S(=O)(=O)c2ccc(C)cc2)cc1 (centres undefined) returned DT40 TDP1 CPT 23µM*, IL-1B inflam inh -3, HT1080NT lethal -11%, TDP1 cell noCPT 23µM* and HT1080 IDH1KD tx inconclusive.
For O=[N+]([O-])c1cc([N+](=O)[O-])c(Oc2c(F)ccc(F)c2F)cc1NN1CCCCC1 the results were DT40 TDP1 CPT inconclusive, IL-1B inflam inh -3, HT1080NT lethal 6%, TDP1 cell noCPT inconclusive and HT1080 IDH1KD tx 7%.
Screening CCOc1ccccc1N/C(=C(/C(Cl)=C(Cl)Cl)[N+](=O)[O-])n1cncn1 returned DT40 TDP1 CPT -20%, IL-1B inflam inh 13, HT1080NT lethal -3%, TDP1 cell noCPT inconclusive and HT1080 IDH1KD tx 6%.
For O=C(Nc1ccccc1)NC1(C(=O)NCc2cccs2)CCCCC1 the results were DT40 TDP1 CPT -29%, IL-1B inflam inh 3, HT1080NT lethal 10%, TDP1 cell noCPT 4% and HT1080 IDH1KD tx 8%.
For CCO[C@H]1OC(C(=O)N2CCN(Cc3ccc4c(c3)OCO4)CC2)=C[C@@H](C)[C@@H]1CCCO the results were DT40 TDP1 CPT -26%, IL-1B inflam inh 26, HT1080NT lethal -1%, TDP1 cell noCPT inconclusive and HT1080 IDH1KD tx -1%.
COc1cccc(NC(=O)Cn2nc(Cc3cccnc3)c3ccccc3c2=O)c1 was read as DT40 TDP1 CPT -7%, IL-1B inflam inh inconclusive, HT1080NT lethal 6%, TDP1 cell noCPT inconclusive and HT1080 IDH1KD tx 4%.
Screening CC1Cc2ccccc2N1S(=O)(=O)c1cccc(C(=O)N2CCN(c3ncccn3)CC2)c1 (centres undefined) returned DT40 TDP1 CPT inconclusive, IL-1B inflam inh -66*, HT1080NT lethal -29%, TDP1 cell noCPT inconclusive and HT1080 IDH1KD tx inconclusive.
`CC(Nc1ccc(Br)cc1)C(=O)NC(=O)NC1CCCCC1` (centres undefined) gave DT40 TDP1 CPT inconclusive, IL-1B inflam inh 5, HT1080NT lethal inconclusive, TDP1 cell noCPT inconclusive and HT1080 IDH1KD tx -22%.
`O=C(NC1CCCCC1)N1CCC(n2c(=O)[nH]c3ccccc32)CC1` gave DT40 TDP1 CPT inconclusive, IL-1B inflam inh -4, HT1080NT lethal 14%, TDP1 cell noCPT -20% and HT1080 IDH1KD tx 2%.
Screening CC(C)c1nnc(NC(=O)CS(=O)(=O)Cc2ccccc2)s1 returned DT40 TDP1 CPT 32%, IL-1B inflam inh 18, HT1080NT lethal -1%, TDP1 cell noCPT 16% and HT1080 IDH1KD tx 16%.
O=C(CSc1nnc(-c2csc3c2CCCC3)o1)Nc1ccccc1 was read as DT40 TDP1 CPT inconclusive, IL-1B inflam inh -50*, HT1080NT lethal -11%, TDP1 cell noCPT inconclusive and HT1080 IDH1KD tx -3%.
For COc1ccc(C)cc1NC(=O)CN1CCN(c2ccccc2F)CC1 the results were DT40 TDP1 CPT inconclusive, IL-1B inflam inh -4, HT1080NT lethal -4%, TDP1 cell noCPT 13µM* and HT1080 IDH1KD tx -2%[9.24 µM].
Screening COc1ccc(C(CC(=O)Nc2ccc(Br)cn2)N2Cc3ccccc3C2=O)cc1 (centres undefined) returned DT40 TDP1 CPT 5.2µM* and TDP1 cell noCPT 23µM*.
`CC(=O)N(c1cccc(Br)c1)c1nc(C)cc(C)c1C#N` gave DT40 TDP1 CPT 9%, HT1080NT lethal 3%, TDP1 cell noCPT -12% and HT1080 IDH1KD tx -1%.
Screening COc1ccc(N2CCN(S(=O)(=O)c3c(C)[nH]c(C)c3C(=O)N3CCCC3)CC2)cc1 returned DT40 TDP1 CPT 1%, IL-1B inflam inh 4, HT1080NT lethal 0%, TDP1 cell noCPT 11% and HT1080 IDH1KD tx 4%.
Screening O=C(CSc1nc(-c2ccccc2)cn1-c1ccccc1F)Nc1ccc(F)cc1 returned DT40 TDP1 CPT 18µM* and TDP1 cell noCPT inconclusive.
CCCCNC(=O)c1nc(C2CCN(S(=O)(=O)c3ccccc3C(F)(F)F)CC2)oc1-c1ccccc1 was read as DT40 TDP1 CPT 23µM*, IL-1B inflam inh 3, HT1080NT lethal 1%, TDP1 cell noCPT 16µM* and HT1080 IDH1KD tx 7%.
COCCCNC(=O)CCc1nc2cccnc2n1Cc1ccccc1 was read as DT40 TDP1 CPT -3%, IL-1B inflam inh 1, HT1080NT lethal 7%, TDP1 cell noCPT -4% and HT1080 IDH1KD tx -5%.
Screening CC(C)C[C@H]1CN([C@@H](Cc2ccc(O)cc2)CN2CCC[C@H]2CN2C(=O)C(=O)NC[C@@H]2Cc2ccccc2)C(=O)C(=O)N1CC1CCCCC1 returned DT40 TDP1 CPT inconclusive, IL-1B inflam inh inconclusive, HT1080NT lethal -19%, TDP1 cell noCPT 21µM* and HT1080 IDH1KD tx -29%.
